The results in this text go back to PubChem BioAssay AID463082 (The Scripps Research Institute Molecular Screening Center, 2010).

SMILES strings stand for the structures. Screen size: about 330,000 compounds; about 4,900 (1.5%) were called active. This excerpt belongs to a sample that is enriched for actives. Values without a mark were called inactive.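 How the source made its calls: active means inhibition above the mean inhibition across the screen plus 3 SD (cut at about 25% in these data); inactive means the rest.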

The target of the experiment is Platelet-activating factor acetylhydrolase (Homo sapiens) (UniProt Q13093). The experiment in a line: pPAFAH enzyme inhibitors, primary screen, biochemical, fluorescence polarization, human (AID 463082).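 Further: inhibitors block binding of the rhodamine activity-based probe so polarization drops; 0% = enzyme with DMSO and 100% = wells lacking pPAFAH.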 The note with it: recombinant pPAFAH, FP-rhodamine probe fluorescence polarization; at 3.39 µM; active compounds read high. (Polarisation of emitted light reports the rotation of a fluorescent probe.)
Chain of Platelet-activating factor acetylhydrolase (Homo sapiens) (Q13093 whole entry, looked up): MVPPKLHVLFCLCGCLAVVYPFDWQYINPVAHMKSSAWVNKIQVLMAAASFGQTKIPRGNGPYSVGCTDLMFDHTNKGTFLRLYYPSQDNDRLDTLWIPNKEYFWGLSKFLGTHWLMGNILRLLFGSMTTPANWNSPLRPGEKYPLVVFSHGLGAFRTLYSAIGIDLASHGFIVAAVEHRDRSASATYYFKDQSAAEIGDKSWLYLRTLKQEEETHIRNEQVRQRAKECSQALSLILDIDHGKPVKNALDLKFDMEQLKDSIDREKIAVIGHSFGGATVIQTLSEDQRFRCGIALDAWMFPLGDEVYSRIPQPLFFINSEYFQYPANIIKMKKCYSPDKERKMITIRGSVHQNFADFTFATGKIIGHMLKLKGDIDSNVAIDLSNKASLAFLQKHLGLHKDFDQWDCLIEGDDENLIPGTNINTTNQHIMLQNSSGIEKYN
Usually inhibition stands for the drop in the measured response relative to a control, in per cent. On to `CN(CC(=O)N1CCN(c2ccccc2)CC1)S(=O)(=O)c1cccs1`, for which the inhibition is -1.58%. The figure for `C=CCOc1ccc(/C=C2\SC(=S)N(CCC(=O)O)C2=O)cc1` is 10.2%. The same measure for `CCC(=O)NC(=Nc1nc2ccccc2s1)NC(=O)CC`: 1.11%. The same measure for `Cc1ccc(S(=O)(=O)N2CCN(CC(=O)N/N=C/c3cc([N+](=O)[O-])ccc3Cl)CC2)cc1`: 3.66%; for `COc1ccc(NC(=O)COC(=O)c2ccc(NS(=O)(=O)/C=C/c3ccccc3)cc2)cc1`: 33.1% (active); for `CCc1ccc(CN(C)C(=O)CCc2nnc(-c3ccc(-c4ccccc4)cc3)o2)nc1`: 61.6% (active). Regarding `O=S(=O)(Oc1ccccc1C(=S)N1CCOCC1)c1ccc(Cl)cc1`, the inhibition is 4.58%. Turning to `CCOC(=O)C1(Cc2ccc(Cl)cc2)CCN(C(=O)C2=NNC(=O)CC2)CC1`, the inhibition was 1.54%. The same measure for `CCOC(=O)c1ccc2c(c1)nc(SCC(=O)NC(C)C)n2CC`: 3.79%; for `Cc1cc(N2CCCC2)ccc1NC(=O)COc1ccc(Cl)cc1`: 27.4% (active).

Consider `O=C(C1CC(=O)N(c2ccc(Br)cc2)C1)N1CCCC1` (centres undefined), for which the inhibition is 2.26%. The figure for `CN1C(=O)/C(=C/c2ccco2)SC1=Nc1cccc(C(=O)O)c1` is 25.1% (active). The same measure for `O=C1CSc2ccc(C(=O)NCc3ccccn3)cc2N1`: 0.84%; for `COc1cccc(CNC(=O)c2nnn(CC(=O)Nc3cc(Cl)ccc3C)c2N)c1`: -8.08%. As for `Cc1cc(/C=C(/C#N)C(=O)Nc2ccc(Cl)cc2)c(C)n1-c1cccnc1`, the inhibition was 0.95%. The same measure for `COC(=O)c1cccc(N(C(=O)c2ccco2)C(C(=O)NC2CCCC2)c2ccco2)c1` (centres undefined): -7.26%; for `Cc1cc(=O)[nH]c(SCc2ccc(Cl)cc2)n1`: -2.26%; for `Cc1nnc(SCC(=O)N(C(C)C)C(C)C)nc1C`: 0.01%.

Regarding `CN(Cc1cccs1)C(=O)CN1C(=O)c2ccccc2S1(=O)=O`, the inhibition was 4.08%.

In the case of `O=C(N/N=C\c1cc(Br)c(Br)o1)C1COc2ccccc2O1` (centres undefined), the inhibition is -1.47%. The same measure for `COc1ccc(N2CC(NS(=O)(=O)c3ccc4ccccc4c3)CC2=O)cc1` (centres undefined): 4.81%; for `O=C(NCc1cccnc1)c1cn(-c2ccccc2)nc1-c1cccs1`: -4.38%.

With `Cc1noc(C)c1NC(=O)Nc1ccc2c(c1)C(=O)N([C@H](C)CO)C[C@H](C)[C@@H](CN(C)C(=O)Nc1ccc(C(F)(F)F)cc1)O2`, the inhibition is -10.3%. For `COc1ccc2sc(-c3ccc(N(C)C)cc3)c(C#CCO)c2c1`, the inhibition was 17.2%. For `CCOc1ccc(NS(=O)(=O)c2ccc(C(=O)NCC(c3ccccc3OC)N3CCCC3)cc2)cc1` (centres undefined), the inhibition was 51.8% (active). Take `CSc1ccc(C(=O)C2CCCN(C(=O)c3ccc(C)nc3)C2)cc1` (centres undefined): the inhibition was 5.05%. The figure for `Cc1coc2c(O)cc3c(c12)OC1(N2CCCCC2)C(=O)NCCCC31` (centres undefined) is 27.6% (active).

With `COc1ccc(Cl)cc1NC(=O)COC(=O)C(CC(C)C)N1C(=O)C2CC=CCC2C1=O` (centres undefined), the inhibition was -2.85%. The figure for `CN(C)C(=O)CCc1ccc2c3c([nH]c2c1)[C@]1(C)[C@@H](C(=O)N2CCCCC2)C[C@H](CC(=O)NCCC2=CCCCC2)C(=O)N1CC3` is 9.04%; for `Cc1cc(/C=N/NC(=O)CC2(C)OCCO2)c(C)n1-c1ccc(Cl)c(Cl)c1` it is 27.6% (active). For the compound `Cn1c(=O)c2c(nc(N3CCCCCC3)n2CC(O)COc2ccc(Cl)cc2)n(C)c1=O` (centres undefined), the inhibition is 4.56%. The figure for `C=CCN(Cc1nc(-c2cc(OC)c3c(c2)OCO3)oc1C)C1CCS(=O)(=O)C1` (centres undefined) is 30.4% (active); for `O=C(Cn1cc(C(F)(F)F)ccc1=O)Nc1ccc2c(c1)OCCO2` it is 0.39%; for `CC(C)n1c(=S)[nH]c2cc(C(F)(F)F)ccc21` it is 3.35%. As for `O=C(Cc1ccccc1)NC(=S)Nc1ccc(N2CCCCC2)cc1`, the inhibition was 28.6% (active). The same measure for `COCCCNC(=O)CC1C[C@H](C(=O)N2CCCCC2)[C@@]2(CCc3ccccc3)c3[nH]c4ccccc4c3CCN2C1=O` (some centres undefined): 1.17%; for `COCCn1c(SC(C)C(=O)NC2CC2)nnc1-c1cccc(C)c1` (centres undefined): -1.49%. The same measure for `CS(=O)(=O)N1CCCC(C(=O)Nc2ccccc2C(F)(F)F)C1` (centres undefined): -1.76%. The same measure for `CCCc1cc(=O)[nH]c(SCC(=O)c2cc(C)n(CCC)c2C)n1`: 25.1% (active); for `COc1ccc(/C=C2\SC(=S)N(CCC(=O)Nc3cccc(C(=O)O)c3)C2=O)cc1OC`: -14.2%; for `CN(CC(=O)Nc1c(Cl)cccc1Cl)C(=O)CC1OC(=O)c2ccccc21` (centres undefined): 1.34%. With `CCOC(=O)c1c(-c2ccccc2)oc2ccc(OCC(=O)NN)cc12`, the inhibition is 3.22%. The same measure for `CC(CC(=O)N1CCN(c2ccccc2)CC1)c1ccccc1` (centres undefined): 0.04%; for `Cc1ccc(-c2nn(-c3ccccc3)cc2/C=C/C(=O)Nc2cccc(S(N)(=O)=O)c2)cc1`: -54.5%. The same measure for `O=C(NCc1ccc(F)cc1)C1CCC(CNc2c(N3CCOCC3)c(=O)c2=O)CC1` (centres undefined): 1.22%. Take `COc1cc(CCC(=O)Nc2ccncc2Cl)cc(OC)c1OC`: the inhibition was 3.7%. The same measure for `CC(C)C(C)(C#N)NC(=O)CSc1nncn1-c1ccccc1` (centres undefined): 3.15%. With `N#Cc1c(N2CCCCC2)nc(N)c2c(N)nc(SCC(=O)O)cc12`, the inhibition is 27.8% (active). As to `CCN(CC)S(=O)(=O)c1cc([N+](=O)[O-])ccc1NNC(=O)Nc1ccccc1`, the inhibition was 12%.

As for `CCN(Cc1ccccc1)C(=O)CSc1nc(C)cc2c1C(=O)OC2`, the inhibition is 7%. The same measure for `FC(F)(F)c1cccc(Cc2noc(CN3CCC(N4CCCCC4)CC3)n2)c1`: -0.07%; for `COc1ccccc1NC1=NC(c2ccc(Cl)cc2)N=C(N)N1` (centres undefined): 1.26%. `CCOC(=O)c1c(C)oc2cc(Sc3ccccc3)c(O)c(O)c12`: the inhibition was 27.6% (active). The figure for `COc1ccccc1N(CC(=O)Nc1ccc(C)cc1Cl)S(=O)(=O)c1cccs1` is 6.13%; for `Cc1ccsc1C(=O)NNC(=O)COc1ccc(Br)cc1` it is 5.73%. The figure for `COc1ccccc1C(=O)Nc1ccnn1C1CCN(C(=O)C(C)(C)C)CC1` is -0.55%; for `COc1ccc(CNC(=O)/C(C#N)=C/c2cccc(OC)c2OC)cc1` it is -1.57%. The same measure for `COc1ccc(C)cc1-n1nnnc1SCc1nc2ccccc2c(=O)[nH]1`: -13.6%.

Turning to `NC(=O)c1ccsc1NC(=O)c1ccco1`, the inhibition was 3.89%. The figure for `O=C(N/N=C\c1cccnc1)c1cc(-c2ccccc2)nc2c(Cl)cccc12` is -1.21%; for `CCCc1ccc(C(=O)[C@@H]2[C@@H](C(C)=O)N3c4ccc(F)cc4C=C[C@@H]3[C@@]23C(=O)Nc2ccccc23)cc1` it is 2.89%.

`CC(C)c1ccc(NC(=S)NNc2ccc(Cl)c(C(=O)O)c2)cc1`: the inhibition is 38.3% (active). For `Cc1ccc(CNC(=O)CSc2nnc3c(n2)[nH]c2ccc(F)cc23)cc1`, the inhibition was 3.4%. The same measure for `CCSC1=C(C#N)C(=O)n2c1cc1c2CCCC1`: 8.15%. The figure for `Cc1ccc(C2(C(F)(F)F)N=C3Sc4cc(C)cc(C)c4N3C(=O)N2)cc1` (centres undefined) is 2.43%. The same measure for `COc1ccc(-n2c(SCC(=O)OC(C)C)nnc2-c2ccccn2)cc1`: 6.1%; for `Cc1ccc(NC(=O)Cc2nc(COC(=O)C(C)NS(=O)(=O)c3ccc(C)cc3)cs2)cc1` (centres undefined): 32.8% (active).

As for `O=C(OCC1OC(Oc2ccc(O)cc2)C(O)C(O)C1O)c1ccccc1` (centres undefined), the inhibition was 3.51%. The figure for `CN(C(=O)COC(=O)Cc1ccccc1[N+](=O)[O-])C1CCS(=O)(=O)C1` (centres undefined) is -1.36%; for `O=C(N/N=C/c1cc2c(cc1Br)OCO2)C1COc2ccccc2O1` (centres undefined) it is 8.36%. Consider `Cc1ccc(-c2noc(CSc3nnc(-c4ccccc4)n3C)n2)cc1`, for which the inhibition was 2.63%. The same measure for `COC/C=C/C1=CC2=CC(=O)C(C)(OC(=O)CCC(=O)OC)C(=O)C2=CO1` (centres undefined): 32.3% (active); for `CCCCC1=CC2=CC(=O)C(C)(OC(=O)CC)C(=O)C2=CN1CCCOC(C)C` (centres undefined): -0.51%; for `COc1cc(-c2noc(C3CCCN(S(=O)(=O)c4cccc(Cl)c4)C3)n2)cc(OC)c1OC` (centres undefined): 1.19%.

As for `COC(=O)CN1C(=O)[C@H]2[C@@H](/C=C/c3ccccc3)N3C(=O)CN(Cc4ccccc4)C(=O)[C@@]3(Cc3ccccc3)[C@H]2C1=O`, the inhibition is 3.66%.

For `Cc1cc(C)cc(NC(=O)NCc2ccccn2)c1`, the inhibition is 1.23%.

Consider `N#CC1=C(N)Oc2cc(O)ccc2C1C1CCCCC1` (centres undefined), for which the inhibition was 2.82%. Turning to `Cc1ccc(-n2nc3ccc(NC(=O)/C=C/c4ccco4)cc3n2)cc1C`, the inhibition is -3.71%.

With `CC(C)(C)NC(=O)NC(=O)COC(=O)CCC1CCCCC1`, the inhibition was 29.9% (active). With `CCOC(=O)C(CCOc1cccc(CC)c1)C(=O)OCC`, the inhibition was 5.98%.

Take `Cc1cc(O)c(C(=O)/C=C/c2c(F)c(F)c(F)c(F)c2F)c(=O)o1`: the inhibition was 27.7% (active).

Take `COC(=O)c1c(NC(=O)CCN2CCOCC2)sc2c1CCCC2`: the inhibition is 7.3%. On to `CC(=O)Nc1ccccc1OC(=O)N1CCOCC1`, for which the inhibition was -0.96%. Consider `CCOc1ccc(N2CC(C(=O)NCCN3C(=O)S/C(=C\c4cccnc4)C3=O)CC2=O)cc1` (centres undefined), for which the inhibition was 8.89%. The figure for `O=C1COc2ccc(C(=O)COC(=O)c3cccnc3Cl)cc2N1` is 3.48%; for `O=C(Nc1ccccc1C(=O)N1CCOCC1)c1ccc(CSc2ccccc2)cc1` it is 4.67%; for `O=C(Nc1ccc(F)cc1)N1CCCC(c2nc3c(nnn3Cc3ccccc3Cl)c(=O)[nH]2)C1` (centres undefined) it is 1.47%.

For the compound `CCCN1CC=C2C(C#N)=C(N)C(C#N)(C#N)C(c3cc(OC)ccc3OC)C2C1` (centres undefined), the inhibition is 0.59%. The figure for `CCCn1nc(C(=O)OCc2nc(N)nc(Nc3ccccc3C)n2)c2ccccc2c1=O` is -2.36%.
